Reference: PubChem BioAssay (NCATS)
Inconclusive results are not listed. Some compounds were tested as several samples or in several runs, with calls that do not always agree. Activity calls are given as the source filed them. The call rests on the fitted dose curve; in most records, active means well fitted inhibition curve with a large enough effect in the repeat runs; inconclusive means weak or mixed curves; inactive means flat fitted curve, though single readings scatter.

biological target: Cytochrome P450 2D6 (Homo sapiens) (UniProt P10635); test: Cytochrome P450 family 2 subfamily D member 6 (CYP2D6) small molecule antagonists: luciferase biochemical (cell-free) qHTS assay (AID 1645840); details: P450-Glo CYP2D6 enzyme, luciferin luminescence, 1 h; series mostly up to 57.4 µM; activity change, negative = inhibition: at the top concentration; further: nearly all actives have a fitted effect of over 55% in size
Sequence (P10635 whole entry, looked up): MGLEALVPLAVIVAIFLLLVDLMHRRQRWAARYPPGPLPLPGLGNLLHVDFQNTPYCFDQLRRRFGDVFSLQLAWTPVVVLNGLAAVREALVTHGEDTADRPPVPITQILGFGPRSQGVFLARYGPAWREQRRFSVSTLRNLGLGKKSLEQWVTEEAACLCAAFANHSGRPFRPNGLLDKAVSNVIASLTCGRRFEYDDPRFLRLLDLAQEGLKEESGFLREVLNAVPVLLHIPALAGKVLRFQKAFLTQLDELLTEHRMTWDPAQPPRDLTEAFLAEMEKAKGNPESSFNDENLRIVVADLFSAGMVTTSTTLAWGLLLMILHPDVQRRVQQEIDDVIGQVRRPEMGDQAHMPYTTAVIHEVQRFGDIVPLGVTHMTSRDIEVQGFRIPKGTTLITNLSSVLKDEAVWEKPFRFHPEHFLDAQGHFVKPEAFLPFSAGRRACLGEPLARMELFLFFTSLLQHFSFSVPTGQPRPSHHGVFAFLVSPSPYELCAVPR
Procedure: National Center for Advancing Translational Sciences [NCATS] Assay Overview: Cytochrome P450 (CYP) enzymes are membrane-bound hemeproteins that play a key role in metabolism of drugs and xenobiotics. Assaying the effect of chemicals on CYP isozymes is useful to minimize the adverse drug reactions and toxicities in drug development process. Chemical compounds were tested for their effect on CYP enzyme activities by using P450-Glo (TM) screening systems (Promega Corporation, Madison, WI). These systems provide a luminescent method containing proluciferin substrates and are converted to luciferin products by CYP isozymes. The luciferin products formed are detected with a luciferin detection reagent, and the amount of light produced is proportional to CYP activity. P450-Glo (TM) CYP2D6 screening system (Catalog. No. V9890) was used to detect the compounds that interfere in CYP2D6 activity.
Assay Protocol Summary: Two ul of enzyme-substrate mix was dispensed into medium binding white/solid 1536-well plates (Greiner Bio-One North America Inc., Monroe, NC) using a Flying Reagent Dispenser (FRD, Aurora Discovery, San Diego, CA). […] The assay plates were incubated at room temperature for 10 min. Then 2 ul of NADPH regeneration solution was added to each well of the assay plates using an FRD and incubated at room temperature for 1 h. The reaction was stopped by adding 4 ul of detection reagent using an FRD and after 20 min incubation at room temperature, the luminescence signal was measured using a ViewLux plate reader (Perkin Elmer, Shelton, CT). Data were expressed as relative luminescence units.
On the % scale 0 is the no-effect control and ±100 the full control effect; potency means the concentration at half of the fitted maximal effect.

| SMILES | activity change, negative = inhibition | Potency |
| --- | --- | --- |
| C[C@]12CC[C@H]3[C@@H](CC[C@@]45O[C@H]4C(O)=C(C#N)C[C@]35C)[C@H]1CC[C@H]2O | 6.45% (inactive) | – |
| O=[N+]([O-])O[C@H]1CO[C@H]2[C@@H]1OC[C@H]2O[N+](=O)[O-] | -0.284% (inactive) | – |
| O=P1(N(CCCl)CCCl)NCCCO1 (stereo not given) | -3.58% (inactive) | – |
| CC(NC(C)(C)C)C(=O)c1cccc(Cl)c1 (stereo not given) | – | 11 µM (active) |
| O=C1OC(CCN2CCCCC2)OC1(c1ccccc1)c1ccccc1 (stereo not given) | – | 0.617 µM (active) |
| O=c1c(C2CC(c3ccc(-c4ccc(Br)cc4)cc3)Cc3ccccc32)c(O)sc2ccccc12 (stereo not given) | -0.0114% (inactive) | – |
| CCCOC(=O)c1cncn1C(C)c1ccccc1 (stereo not given) | -25.8% (inactive) | – |
| C[C@]12CCC(=O)C=C1CC[C@@H]1[C@@H]2CC[C@@]2(C)[C@H]1CC[C@]2(C)O | -18.4% (inactive) | – |
| CC(C)NC(C)C | -4.88% (inactive) | – |
| CC(=O)NC1CCSC1=O (stereo not given) | -0.278% (inactive) | – |
| C=CCN1C[C@H](C)N([C@H](c2ccc(C(=O)N(CC)CC)cc2)c2cccc(OC)c2)C[C@H]1C | – | 2.45 µM (active) |
| CC(Cc1ccccc1)N(C)Cc1ccco1 (stereo not given) | – | 2.45 µM (active) |
| C#CC(O)(C=CCl)CC (stereo not given) | -0.339% (inactive) | – |
| CNCC(=O)c1ccc(O)c(O)c1 | -2.94% (inactive) | – |
| COC1CC(=C(c2cccs2)c2cccs2)C[N+](C)(C)C1 (stereo not given) | – | 0.138 µM (active) |
| O=C1c2ccccc2C(=O)c2ccccc21 | 5.14% [at 23.9 µM] (inactive) | – |
| O=c1[nH]oc2c1CCNC2 | -11.7% (inactive) | – |
| CN1C(=O)CCS(=O)(=O)C1c1ccc(Cl)cc1 (stereo not given) | 15.8% (inactive) | – |
| O=C1CN=C(c2ccccc2)c2cc([N+](=O)[O-])ccc2N1 | -20.5% (inactive) | – |
| COc1cccc(C(=O)CCN[C@@H](C)[C@H](O)c2ccccc2)c1 | – | 1.55 µM (active) |

| SMILES | activity change, negative = inhibition | Potency |
| --- | --- | --- |
| CCc1cc2c(s1)-n1c(C)nnc1CN=C2c1ccccc1Cl | -11.3% (inactive) | – |
| Cc1ncsc1CCCl | 3.97% (inactive) | – |
| CCN(CCO)CCn1c(Cc2ccccc2)nc2c1c(=O)n(C)c(=O)n2C | 1.43% (inactive) | – |
| CN1C(=O)COc2c(C(=O)NC3CN4CCC3CC4)cc(Cl)cc21 (stereo not given) | 5.55% (inactive) | – |
| CCOC(=O)CC(SP(=S)(OC)OC)C(=O)OCC (stereo not given) | – | 39.9 µM (active) and inactive |
| C#C[C@]1(O)CC[C@H]2[C@@H]3CCC4=CC(=O)CC[C@]4(C)[C@H]3CC[C@@]21C | -8.7% (inactive) | – |
| C[C@]12CCC(=O)C=C1CC[C@@H]1[C@@H]2CC[C@]2(C)C(=O)CC[C@@H]12 | -17% (inactive) | – |
| COP(=S)(OC)Oc1cc(Cl)c(Cl)cc1Cl | -12.8% (inactive) | – |
| c1ccc2c(c1)sc1ccccc12 | 7.01% (inactive) | – |
| Clc1ccc(C(c2ccc(Cl)cc2)C(Cl)(Cl)Cl)cc1 | -21.7% (inactive) | – |
| COc1ccc2c3c1O[C@H]1[C@H](O)CC[C@H]4[C@@H](C2)N(C)CC[C@@]341 | -19.5% [at 115 µM] (inactive) | – |
| COc1cccc([C@@]2(O)CCCC[C@@H]2CN(C)C)c1 | -11.8% (inactive) | – |
| CCN[C@@H](C)Cc1ccccc1 | – | 6.28 µM (active) |
| CCN[C@@H](C)Cc1cccc(C(F)(F)F)c1 | – | 2.75 µM (active) |
| CC(C)(C)NCC(O)c1cc(Cl)c(N)c(C(F)(F)F)c1 (stereo not given) | – | 15.5 µM (active) |
| CC(Cc1ccccc1)NCCn1cnc2c1c(=O)n(C)c(=O)n2C (stereo not given) | – | 7.01 µM (active) |
| COC(=O)[C@@H](N)CCCN/C(N)=N/[N+](=O)[O-] | 2.07% (inactive) | – |
| C=CCC1([C@H](C)CCC)C(=O)NC(=O)NC1=O | 14.1% [at 115 µM] (inactive) | – |
| CN1CCC(O)(c2ccc(F)cc2)C(C(=O)c2ccc(F)cc2)C1 (stereo not given) | – | 24.5 µM (active) |
| O=C(O)CCCc1ccc(N(CCCl)CCCl)cc1 | 15.2% (inactive) | – |
